Experimental findings from PubChem BioAssay AID1745853 (National Center for Advancing Translational Sciences (NCATS), 2022) are described below.

Values joined by “and” are separate entries in the source; they are usually repeats but may differ in a detail not shown here. Identical values can stand only once. Hit rate of the full screen: of about 25,000 compounds, about 970 (3.9%) were called active. About 8% were inconclusive and are not listed. No rule for the calls is given here. What follows is part of a selection rich in actives, with near analogues and random picks from the rest.

What all share (assay): Primary Screen for Target Class Profiling of Small Molecule Inhibitors of Methyltransferases
Test [1] concerns the target Catechol O-methyltransferase (Homo sapiens) (UniProt P21964). The note with it: purified enzyme, MTase-Glo SAH luminescence; activity change, negative = inhibition: at 40 µM, stronger effect = lower value; outcome: 40 uM. An excerpt: (§1) PI: Matthew D. Hall Ph.D. and Quinlin M. Hanson Ph.D.
(§2) National Center for Advancing Translational Sciences (NCATS)
(§3) National Institute of Health (NIH), Rockville, MD
(§4) Target class profiling (TCP) is a chemical biology approach amenable to investigating understudied biological targets. TCP is achieved by developing a generalizable assay platform and applying it to screen a curated set of compound libraries against representative members of a target class. Small molecule methyltransferases (SMMTase) are a subclass of methyltransferase that act on metabolites to modulate signaling pathways, metabolize xenobiotics, or balance the available methyl pool. We screened four curated libraries totaling 27,574 unique compounds against the SMMTases nicotinamide N-methyltransferase (NNMT), phenylethanolamine N-methyltransferase (PNMT), histamine N-methyltransferase (HNMT), glycine N-methyltransferase (GNMT), catechol O-methyltransferase (COMT), and guanidinoacetate N-methyltransferase (GAMT). The data generated by this TCP can be leveraged for informed tool molecule development. For example, in the associated publication we identified a chemotype of HNMT-selective inhibitors. Additionally, we identified a putative SMMTase-selective inhibitor with potential as a tool molecule for studying broader methyltransferase biology.
(§5) High-through put screening assays were developed at the National Center for Advancing Translational Science (NCATS) for the enzymes NNMT, PNMT, HNMT, GNMT, COMT, and GAMT. Enzymatic activity was measured as a function of SAM cofactor conversion using the MTase Glo kit (Promega) for all enzymes. All assays were performed in 1536-well format with substrates and SAM concentrations at KM values. Enzyme concentration and assay timing were optimized for 10-20% SAM conversion. Initial screening of 27,574 compounds was done as single-point assays using the highest compound concentration (40 uM). […] These compounds were replated in 11-point dose response and assayed against NNMT, PNMT, HNMT, GNMT, COMT, GAMT, and a counter-assay. The IC50 and efficacy (maximal response) values were determined for each dose-response curve. These values are also accounted for in the area under the curve (AUC) values.
(§6) PROTOCOL TABLE (as described by Inglese J, Shamu CE and Guy RK. 2007)
(§7) SEQUENCE No. (e.g., 1, 2, 3, etc.); […] (e.g., Cells, Incubation, Reagent, etc.); VALUE; DESCRIPTION.
(§8) 1; Reagent; 2 uL; SMMTase Enzyme (2x) in reaction buffer, columns 1- 48.
(§9) 2; Reagent; 1 uL; SAM (4x) in reaction buffer, columns 1-48.
(§10) 3; Controls; 23 nL; DMSO in column 4; sinefungin in DMSO (0 uM - 40 uM) in 7-point 1:2 dilution series (n = 2) in column 2.
(§11) 4; Compounds; 23 nL; Columns 5-48.
(§12) 5; Reagent; 1 uL; Substrate (4x) in reaction buffer, columns 2-48.
(§13) 6; Time; 20-30 min; Incubation.
(§14) 7; Reagent; 1 uL; MTase-Glo reagent (5X), columns 1-48.
(§15) 8; Time; 30 min; Incubation.
(§16) 9; Reagent; 5 uL; MTase-Glo Detection reagent, columns 1-48.
(§17) 10; Time; 30 min; Incubation, luminescence evolution.
(§18) 11; Detection; Luminescence; ViewLux uHTS Microplate Imager (PerkinElmer).
(§19) NOTES (numbers refer to Sequence numbers above)
(§20) 1, 2, 5. White Medium Binding Greiner 1536-well plates (Cat #789175-F, Greiner Bio-One, Monroe, NC); Reaction buffer: 50 mM Tris, pH 8.0, 3 mM MgCl2, 1 mM EDTA, 50 mM NaCl, 1 mM DTT, and 0.1 mg/mL BSA. Evaporation was prevented by covering assay plates with metal lids containing holes to allow gas diffusion.
(§21) 1. Six SMMTase were profiled: HNMT, GNMT, PNMT, COMT, NNMT, GAMT
(§22) 5. The corresponding substrate was used for each enzyme: HNMT - 5.3 uM Histamine; GNMT - >500 uM Glycine; PNMT - 16.2 uM Norephinephrine; COMT - 13.7 uM Norephinephrine; NNMT - 3.8 uM Nicotinamide; GAMT - 2.5 uM Guanidinoacetate.6, 8, 10. Room temperature
(§23) 6. Final reaction conditions: 10 nM COMT, 5 uM SAM, 15 uM norepinephrine, 50 mM Tris, pH 8.0, 3 mM MgCl2, 1 mM EDTA, 50 mM NaCl, 1 mM DTT, and 0.1 mg/mL BSA; refer to tables 2 and S1 for specific timing.
8. […]

The target of test [2] is Glycine N-methyltransferase (Homo sapiens) (UniProt Q14749). The note with it: purified enzyme, MTase-Glo SAH luminescence; measured here: GNMT inhibition; at 40 µM; stronger effect = lower value.
Excerpt: as §1, §2, §3, §4, §5, §6, §7, §8, §9, §10, §11, §12, §13, §14, §15, §16, §17, §18, §19, §20, §21, §22, §23
8. […]

Test [3] concerns the target Guanidinoacetate N-methyltransferase (Homo sapiens) (UniProt Q14353). To be noted: purified enzyme, MTase-Glo SAH luminescence; measured here: GAMT inhibition; at 40 µM; stronger effect = lower value.
Excerpt: as §1, §2, §3, §4, §5, §6, §7, §8, §9, §10, §11, §12, §13, §14, §15, §16, §17, §18, §19, §20, §21, §22, §23
8. […]

For test [4], the target named is Histamine N-methyltransferase (Homo sapiens) (UniProt P50135). To be noted: purified enzyme, MTase-Glo SAH luminescence; measured here: HNMT inhibition; at 40 µM; stronger effect = lower value.
Excerpt: as §1, §2, §3, §4, §5, §6, §7, §8, §9, §10, §11, §12, §13, §14, §15, §16, §17, §18, §19, §20, §21, §22, §23
8. […]

For test [5], the target named is Nicotinamide N-methyltransferase (Homo sapiens) (UniProt P40261). To be noted: purified enzyme, MTase-Glo SAH luminescence; measured here: NNMT inhibition; at 40 µM; stronger effect = lower value.
Excerpt: as §1, §2, §3, §4, §5, §6, §7, §8, §9, §10, §11, §12, §13, §14, §15, §16, §17, §18, §19, §20, §21, §22, §23
8. […]

For test [6], the target named is Phenylethanolamine N-methyltransferase (Homo sapiens) (UniProt P11086). The note with it: purified enzyme, MTase-Glo SAH luminescence; measured here: PNMT inhibition; at 40 µM; stronger effect = lower value.
Excerpt: as §1, §2, §3, §4, §5, §6, §7, §8, §9, §10, §11, §12, §13, §14, §15, §16, §17, §18, §19, §20, §21, §22, §23
8. […]
% is scaled to controls: 0 for no effect and ±100 for the full control effect.

Sequence of Histamine N-methyltransferase (Homo sapiens) (P50135 whole entry, looked up): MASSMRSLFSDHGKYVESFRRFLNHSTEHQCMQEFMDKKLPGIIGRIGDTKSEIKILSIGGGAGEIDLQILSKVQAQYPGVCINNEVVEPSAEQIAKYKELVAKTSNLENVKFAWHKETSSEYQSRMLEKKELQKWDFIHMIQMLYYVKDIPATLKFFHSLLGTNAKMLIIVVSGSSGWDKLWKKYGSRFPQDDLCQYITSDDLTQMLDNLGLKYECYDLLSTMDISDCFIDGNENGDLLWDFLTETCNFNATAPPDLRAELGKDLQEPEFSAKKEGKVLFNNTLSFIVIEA
Sequence of Catechol O-methyltransferase (Homo sapiens) (P21964 whole entry, looked up): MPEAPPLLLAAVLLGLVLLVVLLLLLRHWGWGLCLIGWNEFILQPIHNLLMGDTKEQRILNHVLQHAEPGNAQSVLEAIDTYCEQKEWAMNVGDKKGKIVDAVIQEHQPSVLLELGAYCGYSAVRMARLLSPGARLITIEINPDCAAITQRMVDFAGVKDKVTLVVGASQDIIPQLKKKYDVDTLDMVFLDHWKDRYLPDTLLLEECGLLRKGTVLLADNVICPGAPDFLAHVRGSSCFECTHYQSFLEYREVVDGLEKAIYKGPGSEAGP
Sequence of Phenylethanolamine N-methyltransferase (Homo sapiens) (P11086 whole entry, looked up): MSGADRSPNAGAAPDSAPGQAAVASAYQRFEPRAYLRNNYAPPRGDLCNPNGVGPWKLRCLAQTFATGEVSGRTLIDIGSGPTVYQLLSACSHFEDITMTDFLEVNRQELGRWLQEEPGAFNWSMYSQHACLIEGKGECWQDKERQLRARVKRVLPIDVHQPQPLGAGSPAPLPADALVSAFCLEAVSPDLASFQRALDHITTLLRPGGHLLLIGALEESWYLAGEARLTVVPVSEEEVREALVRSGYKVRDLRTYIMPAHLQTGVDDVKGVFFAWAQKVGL
Sequence of Nicotinamide N-methyltransferase (Homo sapiens) (P40261 whole entry, looked up): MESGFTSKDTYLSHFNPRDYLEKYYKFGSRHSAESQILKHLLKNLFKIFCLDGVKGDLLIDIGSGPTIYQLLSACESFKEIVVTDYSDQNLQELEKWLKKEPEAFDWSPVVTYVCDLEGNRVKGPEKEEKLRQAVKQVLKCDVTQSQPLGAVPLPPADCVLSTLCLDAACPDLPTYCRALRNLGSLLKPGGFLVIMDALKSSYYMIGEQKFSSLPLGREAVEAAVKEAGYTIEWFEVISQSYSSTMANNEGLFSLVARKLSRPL
Sequence of Glycine N-methyltransferase (Homo sapiens) (Q14749 whole entry, looked up): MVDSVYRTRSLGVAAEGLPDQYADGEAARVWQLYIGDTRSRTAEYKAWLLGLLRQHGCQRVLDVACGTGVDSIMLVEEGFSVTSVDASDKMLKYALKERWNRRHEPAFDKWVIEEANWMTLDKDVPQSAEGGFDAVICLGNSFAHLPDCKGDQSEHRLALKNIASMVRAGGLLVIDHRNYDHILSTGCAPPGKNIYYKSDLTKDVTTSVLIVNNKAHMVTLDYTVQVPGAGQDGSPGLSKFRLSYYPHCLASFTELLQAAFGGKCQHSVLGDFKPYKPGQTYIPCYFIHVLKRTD

On to `CCCn1c(=O)c2ccc(C(=O)NC(C)C)cc2n2c(=O)n(CC(=O)NCc3ccccc3Cl)nc12`, for which the activity change, negative = inhibition is 4.33% (inactive) in test [1]; 2.57% in test [2]; 1.92% in test [3]; 6.44% in test [4]; 8% in test [5]; 4.03% in test [6].
With `CCN(CC)CCCC(C)Nc1ccnc2cc(Cl)ccc12` (configuration not stated), the activity change, negative = inhibition was 5.5% (active) and -5.08% (active) in test [1]; -0.101% and -1.02% in test [2]; 6.48% and -3.06% in test [3]; -64.7% and -54.2% in test [4]; -4.26% and -11.8% in test [5]; 6.95% and -8.55% in test [6].
Turning to `CCC(C)C(=O)OC1C(C)C2(O)C(C=C(CO)CC3(O)C(=O)C(C)=CC32)C2C(C)(C)C12OC(=O)C(C)C` (configuration not stated), the activity change, negative = inhibition in test [1] is -2.75% (inactive); in test [2], -4.22%; in test [3] it was -5.2%; in test [4] it was -3.1%; in test [5], -15.7%; in test [6] it was -0.901%.
As to `COc1ccccc1CN1C(=O)c2cc3sccc3n2CC1(C)C(=O)NC1CCCC(C)C1C` (configuration not stated), the activity change, negative = inhibition in test [1] is 4.18% (inactive); in test [2], 1.88%; in test [3] it was 0%; in test [4], 3.67%; in test [5], -3.12%; in test [6] it was 1.29%.
With `COC(=O)C(C)C1CCC2(C)C(=O)C=CC(C)(O)C2C1O` (configuration not stated), the activity change, negative = inhibition in test [1] was -21.2% (inactive); in test [2], 0.317%; in test [3], 3.5%; in test [4] it was 4.59%; in test [5] it was -8.83%; in test [6] it was 5.47%.
With `CC(C)NC(=O)c1ccccc1OCC1CCCN(Cc2cccnc2)C1` (configuration not stated), the activity change, negative = inhibition in test [1] is -0.392% (inactive); in test [2], -1.68%; in test [3] it was -10.2%; in test [4], -2.4%; in test [5], -8.48%; in test [6] it was -0.898%.
As to `COc1ccc(CN2C(=O)c3ccc(-c4ccco4)n3CC2(C)C(=O)NC2CCCCCC2)cc1` (configuration not stated), the activity change, negative = inhibition is -2.99% (inactive) in test [1]; -14.7% in test [2]; 0.968% in test [3]; -7.66% in test [4]; -8.88% in test [5]; -4.52% in test [6].
As for `O=C(N[C@@H]1CN(C2CCOCC2)CC[C@@H]1CO)c1ccccc1`, the activity change, negative = inhibition is -14.8% (inactive) in test [1]; -7.11% in test [2]; -12.7% in test [3]; -6.52% in test [4]; -17.2% in test [5]; -14.2% in test [6].
On to `Cc1ccc(N2C(=O)c3cc4sccc4n3CC2(C)C(=O)NC2CCCCC2C)cc1` (configuration not stated), for which the activity change, negative = inhibition was -3.6% (inactive) in test [1]; -2.03% in test [2]; 1.51% in test [3]; -1.92% in test [4]; -1.16% in test [5]; -6.83% in test [6].
Regarding `C=C(C)Cn1c(=O)[nH]c2ccccc21`, the activity change, negative = inhibition is 7.05% (inactive) in test [1]; -1.89% in test [2]; 0% in test [3]; 7.74% in test [4]; 13.6% in test [5]; 4.12% in test [6].
On to `CC1(C(=O)NC2CCCCC2)Cn2c(ccc2-c2ccccc2)C(=O)N1CCC1=CCCCC1` (configuration not stated), for which the activity change, negative = inhibition is 6.36% (inactive) in test [1]; 9.19% in test [2]; 0.753% in test [3]; 8.84% in test [4]; 8.48% in test [5]; 6.08% in test [6].
For `CC1(C)CCC2(C(=O)OC3OC(COC4OC(CO)C(O)C(O)C4O)C(O)C(O)C3O)CCC3(C)C(=CCC4C5(C)CCC(O)C(C)(C(=O)O)C5CCC43C)C2C1O` (configuration not stated), the activity change, negative = inhibition in test [1] is -56.4% (active); in test [2], 0%; in test [3], 5.96%; in test [4], 11.8%; in test [5], -7.28%; in test [6] it was 4.84%.
